High-throughput results (PubChem)
In the library only some 3.5% were active in any assay of this set; here they are far more common.
FBW7 act = activators of human E3 ligase FBW7 | AlphaScreen FBW7–phospho-cyclin E peptide binding, activator screen | normalized activity (activation), % at 26.1 µM | actives 0.13% (n = 650,000); in the data active means normalized activity above about 1.9%;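 further: purified mutant Fbw7 with reduced substrate affinity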
TEAD-YAP block = TEAD-YAP interaction inhibition. actives 1.4% (n = 640,000). HEK-TIYL cells, TEAD-Gal4/YAP UAS-luciferase luminescence. inhibition, % at 9.12 µM; in the data active means inhibition above about 32%;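 further: 0% = median of test compound wells and 100% = reference inhibitor wells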
GPR151 ag = activates the human receptor GPR151 | Q8TDV0 | PathHunter beta-arrestin GPR151 cells, luminescence | activation, % at 11.2 µM | actives 1% (n = 650,000); in the data active means activation above about 4.9%;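 further: 0% = median of compound wells and 100% = cells with positive control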
Target sequence (Q8TDV0 whole entry, looked up): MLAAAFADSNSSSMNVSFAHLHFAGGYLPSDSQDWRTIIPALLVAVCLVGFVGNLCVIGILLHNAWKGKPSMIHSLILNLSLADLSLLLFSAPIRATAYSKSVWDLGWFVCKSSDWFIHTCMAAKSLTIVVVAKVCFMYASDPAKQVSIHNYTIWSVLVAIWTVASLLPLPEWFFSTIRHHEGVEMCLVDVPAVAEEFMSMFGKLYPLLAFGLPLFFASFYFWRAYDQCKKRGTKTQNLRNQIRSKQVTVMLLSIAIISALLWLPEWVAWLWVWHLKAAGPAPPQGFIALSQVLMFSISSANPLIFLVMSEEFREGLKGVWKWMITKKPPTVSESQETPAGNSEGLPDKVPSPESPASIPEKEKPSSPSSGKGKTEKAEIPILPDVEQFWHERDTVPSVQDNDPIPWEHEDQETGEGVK
MITF inh = human MITF inhibition, primary screen; O75030; AlphaScreen MITF homodimerization, bead proximity signal; inhibition, % at 2.6 µM; actives 0.91% (n = 650,000); in the data active means inhibition above about 50%;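 further: 0% = vehicle wells with protein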
The depositor's hits bear a star; nt = no result given; ! = repeats disagree.

SMILES	FBW7 act	TEAD-YAP block	GPR151 ag	MITF inh
CCc1ccc(NC(=O)Cn2ncc3ccccc32)cc1	0	-38	0	4
Cc1ccc(/C=N/Nc2nncc(-c3ccccc3)n2)o1	-1	-42	-1	-4
c1csc(-c2nc(NC3CC3)c3ncn(-c4ccsc4)c3n2)c1	0	34*	-2	10
COc1cc2nc(NCCCN3CCCC3=O)nc(NCCOc3ccccc3)c2cc1OC	0	-3	0	9
Cc1cc(C)c(C#N)c(SCC(=O)Nc2ccccn2)n1	0	86*	-1	9
CC1=NN(C(=S)c2ccccc2)C(C)(O)C12CC2 (stereo unspecified)	0	33*	-3	2
Cc1ccc(S(=O)(=O)N(CC(O)CN(C)C)c2cccc([N+](=O)[O-])c2)cc1 (stereo unspecified)	0	4	0	26
Cc1ccc(NC(=O)CCCCCN2C(=O)CCC2=O)c([N+](=O)[O-])c1	0	5	1	-5
CCN1/C(=C/c2cccc[n+]2C)C=Cc2ccc(C)cc21	1	75*	2	9
COc1ccc(OC)c(NC(=O)c2cnc(N3CCN(c4ccccn4)CC3)c3ccccc23)c1	0	46*	3	2
Cc1nc(NC(=O)COc2ccccc2[N+](=O)[O-])sc1C	0	-63	-1	13
CCOc1ccc(C(NC(C)=O)c2cc(Cl)c3cccnc3c2O)cc1 (stereo unspecified)	-1	9	1	3
O=C(O)c1ccc(N2C(=O)c3cccnc3C2=O)cc1	-1	8	0	40
c1cncc(CNc2nc(Nc3ccc(N4CCOCC4)cc3)c3ncn(-c4ccsc4)c3n2)c1	0	20	0	9
O=C(c1ccc(F)c(F)c1)N1CCN(c2cc(N3CCCC3)c(F)cc2[N+](=O)[O-])CC1	0	16	2	0
CCCOc1ccc(/C(=N\O)C(C)(C)NO)cc1	0	-23	-2	-14
COc1ccc(C2=CC(c3ccc(OC)c(OC)c3)n3ncnc3N2)cc1 (stereo unspecified)	0	43*	-1	12
O=C(Nc1ccccc1C(=O)N/N=C/c1ccncc1)c1ccc([N+](=O)[O-])cc1	0	41*	0	-1
CN(C)c1ccc(C(=O)Nc2ccccc2Br)cc1	0	65*	-5	-2
CN(CCO)c1nc(-c2ccccc2)c2cc(Br)ccc2n1	0	-4	-1	-16
CCCCOc1ccccc1C1CC(=O)Nc2cc(C)c(C)cc21 (stereo unspecified)	0	4	1	12
N#Cc1ccc(/C=N/Nc2nncc3ccccc23)cc1	0	-17	-1	4
CCC[C@@H]1NC(=O)[C@@H]2C[C@H](NCc3ccc(CN4CCCCC4)s3)CN2C1=O	0	-4	1	8
CCc1cccc(Nc2c(-c3ccc(OC)cc3)c(=O)c2=O)c1	1	-8	1	6
c1ccc(CCNc2ccc3ncc(-c4cccs4)n3n2)nc1	0	80*	0	-4
SMILES	FBW7 act	TEAD-YAP block	GPR151 ag	MITF inh
C=CCC1S/C(=N\N=C/c2cccc([N+](=O)[O-])c2)NC1=O (stereo unspecified)	0	-1	-1	29
C=CCn1c(=NC(=O)c2ccccc2[N+](=O)[O-])sc2cc(NC(C)=O)ccc21	0	49*	0	4
COc1cccc(-c2cnn3ccc(Nc4cc(OC)c(OC)c(OC)c4)nc23)c1	0	-3	1	10
CCOC(=O)c1cnc2c(OC)cccc2c1NC1CCCCC1	0	55*	4	5
COc1cc(OC)cc(C(=O)Nc2ccc(-c3nc4ccc(C)cc4s3)cc2)c1	0	-3	0	10
CC(=O)NC1=NN(C(C)=O)C(C)(c2ccc(F)cc2)S1 (stereo unspecified)	1	37*	0	11
CC(C)(C)CN1CCNC(=O)C1CC(=O)NC1CCN(c2ccc(F)cc2)CC1 (stereo unspecified)	0	-6	0	5
Cc1cc(C)nc(Nc2ccc(C(F)(F)F)cc2)n1	0	-6	-1	4
CCOC(=O)c1c(N)sc(C(=O)NC2CCCCC2)c1C	0	70*	-6	0
COc1cccc(N2CCN(c3c(-c4ccc(C)cc4)c(=O)c3=O)CC2)c1	0	66*	3	0
CC(=O)c1ccc(OCC(=O)NC(C)c2cnn(-c3ccccc3C)c2C)cc1 (stereo unspecified)	1	34*	2	15
O=C(Nc1ccc(Cl)cc1)Nc1ccc(S(=O)(=O)Nc2ncccn2)cc1	2.5*	-2	-1	-23
c1ccc(CN2CCC(Nc3nc(Nc4ccc(N5CCOCC5)cc4)c4ncn(-c5ccsc5)c4n3)CC2)cc1	0	49*	-2	-4
Cc1ccc(C(=O)Nc2nc3ccccc3n2C)cc1	0	41*	-3	16
CCC(/C=C1\Sc2ccccc2N1CC)=C\c1sc2ccccc2[n+]1CC	0	82*	0	44
Cc1ccc(-c2nnc(N3CCN(C(=O)c4ccco4)CC3)c3ccccc23)cc1	2.3*	26	1	-3
COc1cccc(Nc2c(-c3ccc(C)c(C)c3)c(=O)c2=O)c1	0	49*	1	-4
CC1=CC(=C2C(=O)NC(=S)NC2=O)C=C(C(F)(F)F)N1CCN(C)C	0	5	0	4
COc1cccc(C2C(C(C)=O)=C(O)C(=O)N2CCCN(C)C)c1 (stereo unspecified)	0	-9	1	-2
N#Cc1ccsc1NC(=O)/C=C/c1ccccc1	0	64*	-11	-13
O=C(CSc1nnc(-c2cccnc2)n1-c1ccccc1Cl)Nc1nccs1	0	39*	-1	5
OCc1ccc(-c2cnn3c(NCc4ccc(F)cc4)ccnc23)cc1	0	-22	-1	-15
CCN(CC)S(=O)(=O)c1ccc2[nH]c3nc(SCc4cccnc4)nnc3c2c1	0	37*	2	8
CCN(CC)c1ccc(NC(=O)Cn2cnc3sc(C)c(C)c3c2=O)c(C)c1	0	12	1	4
O=C(COC(=O)c1cc(O)[nH]c(=O)c1)Nc1ccccc1Sc1ccccc1	0	6	-2	-8
COc1ccccc1NC(=O)CCSCCC(=O)Nc1ccccc1OC	0	3	-1	-11
O=C(O)CC1S/C(=N/N=C/c2cccc([N+](=O)[O-])c2O)NC1=O (stereo unspecified)	-1	-8	0	91*
